# Unmarked numbers belong to inactive results. Records with an inconclusive call do not appear. Calls of active or inactive are those of the source. Unless noted, calls come from the whole dose curve; as a rule, active = well fitted curve in the direction sought with a large enough effect; inconclusive = small, poorly fitted or top-dose-only effect, or another doubt; inactive = no such curve, though single readings can be large; an effect the other way counts as inactive or inconclusive.
# Assays:
# [1] = target: Lysosomal acid glucosylceramidase (Homo sapiens) (UniProt P04062); experiment: Glucocerebrosidase-p2 (AID 348; in the data active = potency below about 10 µM; note: potency is the fitted concentration of half-maximal effect); settings: purified GBA, blue fluorogenic substrate, 40 min
# Summary of the method: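 Normal human glucocerebrosidase (0.2 nM) with blue fluorogenic substrate (80 uM final) in citrate/phosphate pH 5.9 with 10mM sodium taurocholate, 0.01% tween-20; 40 min RT, NaOH/glycine stop; fluorescence Ex 365/Em 440; AC50 from a titration from 0.6 nM upwards.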
# [2] = AP1 Signaling Pathway (AID 357; active = well fitted curve in either direction with a large enough effect, not every such curve was filed as active;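 note: ME-180 reporter cells stimulated with EGF at its EC50 level; % is set by controls: 0 for no effect and ±100 for the full control effect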); settings: ME-180 AP-1-bla reporter, EGF-induced, beta-lactamase ratio, 5 h; at 7.69 µM (top of the series) unless noted
# Summary of the method: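 Cells are seeded overnight, exposed to compound titrations and an EC50 level of EGF for 5 hours at 37 °C, then loaded with CCF4 dye for 2.5 hours. Beta-lactamase activity under the AP-1 element is read as a blue/green ratio.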
# [3] = target: Cytochrome P450 1A2 (Homo sapiens) (UniProt P05177); experiment: p450-cyp1a2 (AID 410; calls by dose curve; note: potency is the fitted concentration of half-maximal effect); settings: recombinant CYP1A2, luciferin-ME demethylation, luminescence; series mostly up to 57 µM
# Summary of the method: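 Read-out is luminescence from luciferin produced by CYP1A2 demethylation of Luciferin-ME (100uM, at Km). Detection reagent stopped the 60 min NADPH-dependent reaction; signals were normalized to 57 uM furafylline.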
# [4] = NFAT Signaling Pathway (AID 444; active = well fitted curve in either direction with a large enough effect, not every such curve was filed as active;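 note: carbachol stimulus at about its EC50 of 1 µM final; % is set by controls: 0 for no effect and ±100 for the full control effect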); settings: Jurkat NFAT-bla M1, carbachol, beta-lactamase ratio, 5 h; at 7.69 µM (top of the series) unless noted
# Summary of the method: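 Read-out: CCF4 FRET ratio (460 nm/530 nm) after 1 h RT dye loading, used for %activity and AC50 from titration series. Cells: Jurkat NFAT-β-lactamase/M1 line, treated with compound plus 1 uM carbachol for 5 h, 37 °C.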
# [5] = Stat Signaling Pathway (AID 446; active = well fitted curve in either direction with a large enough effect, not every such curve was filed as active;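 note: ME-180 cervical cancer cells given 40 pM IL-6 alongside compound; SIE-controlled beta-lactamase reporter measured as 460/530 nm FRET emission ratio; % is set by controls: 0 for no effect and ±100 for the full control effect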); settings: ME-180 SIE beta-lactamase reporter, IL-6 stimulated, 5 h; at 7.69 µM (top of the series) unless noted
# Summary of the method: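 Emission at 460 and 530 nm (excitation 405 nm) reports SIE-controlled beta-lactamase in ME-180 cells. Cells received compound with 40 pM IL-6 for 5 hrs at 37 C; data scaled between 300 pM IL-6 and 125 nM JAK-inhibitor controls.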
# [6] = target: Glucocorticoid receptor (Homo sapiens) (UniProt P04150); experiment: GR-GFP Redistribution (AID 450;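 active = compounds whose dose series gives a full or clear partial fitted curve of increased nuclear translocation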; note: potency is the fitted concentration of half-maximal effect); settings: U2OS GR-GFP nuclear translocation, laser cytometry, 2 h
# [7] = target: Glucocorticoid receptor (Homo sapiens) (UniProt P04150); experiment: GR-EFC Redistribution (AID 451; calls by dose curve; note: potency is the fitted concentration of half-maximal effect); settings: CHO-K1 GR-EFC translocation, beta-gal luminescence, 2 h
# Summary of the method: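 Translocation of GR-ED fusion to nuclear EA restores b-gal, read by luminescence after 1 h room-temperature detection. Engineered CHO-K1 biosensor cells, 1,000/well, exposed 2 h at 37 C to titrations up to 46 uM final.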
# [8] = target: 3',5'-cyclic-AMP phosphodiesterase 4B (Homo sapiens) (UniProt Q07343); experiment: qHTS Assay for Inhibitors of PDE-IV (AID 607; active = well fitted activation curve with a large enough effect in the main read-out, with a control signal flat, not every such curve was filed as active; note: % of control where 0% means no effect); settings: HEK293 ACTOne CNG channel cells, membrane potential fluorescence; series mostly up to 22.9 µM
# Summary of the method: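 The readout is membrane depolarisation from a cAMP-sensing CNG channel, detected with a potential dye at ex 535/em 590. Cells were HEK293-derived (endogenous PDE-IV) at 1000 cells/well, titrated up to 22.9 uM final.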
# [9] = target: Cytochrome P450 3A4 (Homo sapiens) (UniProt P08684); experiment: qHTS Assay for Inhibitors and Substrates of Cytochrome P450 3A4 (AID 884); settings: recombinant CYP3A4, Luciferin-PPXE luminescence; series mostly up to 57.1 µM; note: potency is the fitted concentration of half-maximal effect; nearly all actives have a fitted effect of over 50% in size
# Summary of the method: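 Luminescent readout of luciferin produced by CYP3A4 (20 nM) dealkylation of Luciferin-PPXE, 25 uM (its KM). NADPH-driven reaction ran 60 min at RT after 10 min compound preincubation; data scaled to 57 uM ketoconazole as 100% inhibition.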
# [10] = target: Cytochrome P450 3A4 (Homo sapiens) (UniProt P08684); experiment: qHTS Assay for Activators of Cytochrome P450 3A4 (AID 885); settings: recombinant CYP3A4, Luciferin-PPXE luminescence, 60 min; series mostly up to 57.1 µM; note: nearly all actives have a fitted effect of over 65% in size
# Summary of the method: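 Activators are scored by enhanced luminescence from CYP3A4 conversion of luciferin-PPXE (25uM, equal to KM) to luciferin, after 60 min at RT with an NADPH-regenerating system.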
# [11] = target: Cytochrome P450 2C19 (Homo sapiens) (UniProt P33261); experiment: qHTS Assay for Inhibitors and Substrates of Cytochrome P450 2C19 (AID 899); settings: recombinant CYP2C19, luciferin-H EGE luminescence; series mostly up to 57.1 µM; note: potency is the fitted concentration of half-maximal effect; nearly all actives have a fitted effect of over 60% in size
# Summary of the method: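 Reactions contain 5nM enzyme, 10uM Luciferin-H EGE (KM) and 50mM KPO4; compound preincubates 10 min at 37C, NADPH regeneration starts turnover for 60 min. Luminescence after detection reagent gives activity.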
# [12] = qHTS Assay for Identification of Small Molecule Agonists for Hypoxia Response Element Signaling Pathway (AID 914; active = well fitted activation curve with a large enough effect in the signal ratio, with a control signal flat, not every such curve was filed as active; the % refers to the signal ratio; note: % of control where 0% means no effect); settings: ME-180 (cervical carcinoma) HRE-bla reporter, beta-lactamase ratio, CoCl2, 17 h; activation: hits give high values
# Summary of the method: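 Reporter activity (beta-lactamase, CCF4 460nm/530nm ratio) in HRE-bla ME-180 cells is recorded after 17 h compound exposure with EC50 CoCl2 at 37 degrees Celsius. AC50 values come from titration data.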
# [13] = target: Dual specificity protein kinase CLK4 (Homo sapiens) (UniProt Q9HAZ1); experiment: qHTS Assay for Inhibitors of CDC-like Kinase 4 (ADP-FP Assay) (AID 1795); settings: Transcreener ADP fluorescence polarization; series mostly up to 50 µM; note: % is set by controls: 0 for no effect and ±100 for the full control effect; nearly all actives have a fitted effect of over 60% in size
# Summary of the method: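 Recombinant human Clk4 (6.25 nM) phosphorylated RS repeat peptide (100 uM) with 1 uM ATP in Tris pH 7.5/MgCl2/EGTA/DTT/Triton buffer for one hour. ADP was quantified by Transcreener competitive fluorescence polarization against an ADP calibration curve.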
# [14] = target: Ubiquitin carboxyl-terminal hydrolase 1 (Homo sapiens) (UniProt O94782); experiment: Inhibitors of USP1/UAF1: Pilot qHTS (AID 504865); settings: purified USP1/UAF1, Ub-rhodamine cleavage fluorescence; series mostly up to 54.9 µM;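 note: rhodamine fluorescence freed from ubiquitin-rhodamine substrate followed over time; top concentration of the series differs between compounds; % is set by controls: 0 for no effect and ±100 for the full control effect; nearly all actives have a fitted effect of over 35% in size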
# Summary of the method: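 USP1/UAF1 complex (1nM) preincubated with compound 15 min at room temperature, then Ub-Rho substrate (150nM final) added. Fluorescence read kinetically at 480/540 nm, 6 reads every 60 seconds. Buffer: 50mM HEPES pH 7.8, 0.5mM EDTA, 0.1 mg/ml BSA, 1mM TCEP, 0.01% Tween-20.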
# [15] = Primary qHTS for small molecule stabilizers of the endoplasmic reticulum resident proteome: Secreted ER Calcium Modulated Protein (SERCaMP) assay (AID 1508630); settings: SH-SY5Y GLuc-SERCaMP (Gaussia luciferase released on ER calcium loss) secretion, thapsigargin, luminescence; series mostly up to 38.4 µM; note: % is set by controls: 0 for no effect and ±100 for the full control effect
# Summary of the method: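 The SH-SY5Y reporter protocol was run at 3 concentrations up to 38.3 uM (primary) or 11 concentrations (follow-up): 16 h compound, 100 nM thapsigargin for 4 h, then extracellular luciferase luminescence.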
# [16] = target: Mitogen-activated protein kinase 10 (Mus musculus) (UniProt Q61831); experiment: JNK3 AlphaScreen Assay (AID 530; active = well fitted curve in either direction with a large enough effect, not every such curve was filed as active); settings: JNK3 lysate, c-Jun phosphorylation; series mostly up to 57.1 µM
# Summary of the method: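 Kinase buffer: 20 mM Tris-HCl pH 7.6, 10 mM MgCl2, 1 mM DTT, 0.1 mM Na3VO4, 0.01% Tween-20; ATP 10 uM. Substrate biotin-GST-cJun(1-79), enzyme from activated HepG2 lysates. Detection by Ser73 phospho-antibody AlphaScreen.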
# Chain of Cytochrome P450 2C19 (Homo sapiens) (P33261 whole entry, looked up): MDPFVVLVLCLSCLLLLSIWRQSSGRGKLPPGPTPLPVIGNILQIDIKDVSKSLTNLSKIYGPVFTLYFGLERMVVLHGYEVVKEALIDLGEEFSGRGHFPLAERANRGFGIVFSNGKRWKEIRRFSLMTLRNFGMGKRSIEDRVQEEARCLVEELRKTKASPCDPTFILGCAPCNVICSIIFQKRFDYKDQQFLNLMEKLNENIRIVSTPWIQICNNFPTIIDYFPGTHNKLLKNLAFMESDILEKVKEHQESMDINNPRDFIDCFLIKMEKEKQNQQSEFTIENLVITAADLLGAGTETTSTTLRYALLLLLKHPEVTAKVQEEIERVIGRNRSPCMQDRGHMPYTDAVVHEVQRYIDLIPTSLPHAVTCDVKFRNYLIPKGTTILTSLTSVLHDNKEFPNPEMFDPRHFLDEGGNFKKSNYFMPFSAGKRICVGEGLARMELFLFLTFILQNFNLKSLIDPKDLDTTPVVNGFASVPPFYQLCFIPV
# Chain of Lysosomal acid glucosylceramidase (Homo sapiens) (P04062 whole entry, looked up): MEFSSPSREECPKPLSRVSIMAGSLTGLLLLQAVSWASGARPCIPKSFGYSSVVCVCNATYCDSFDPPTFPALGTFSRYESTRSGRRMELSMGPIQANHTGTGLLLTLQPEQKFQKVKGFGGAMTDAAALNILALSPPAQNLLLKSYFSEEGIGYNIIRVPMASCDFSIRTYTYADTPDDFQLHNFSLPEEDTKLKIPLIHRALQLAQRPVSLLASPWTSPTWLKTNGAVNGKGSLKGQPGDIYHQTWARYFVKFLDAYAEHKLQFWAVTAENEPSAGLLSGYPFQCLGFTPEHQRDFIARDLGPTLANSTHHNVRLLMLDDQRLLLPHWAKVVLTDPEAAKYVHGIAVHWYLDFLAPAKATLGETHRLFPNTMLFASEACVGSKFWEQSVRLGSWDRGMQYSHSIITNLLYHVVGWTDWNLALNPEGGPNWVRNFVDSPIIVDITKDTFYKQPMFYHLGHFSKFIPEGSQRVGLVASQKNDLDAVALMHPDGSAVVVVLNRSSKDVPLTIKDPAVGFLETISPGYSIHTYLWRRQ
# Chain of Glucocorticoid receptor (Homo sapiens) (P04150 whole entry, looked up, the tested form may be a part): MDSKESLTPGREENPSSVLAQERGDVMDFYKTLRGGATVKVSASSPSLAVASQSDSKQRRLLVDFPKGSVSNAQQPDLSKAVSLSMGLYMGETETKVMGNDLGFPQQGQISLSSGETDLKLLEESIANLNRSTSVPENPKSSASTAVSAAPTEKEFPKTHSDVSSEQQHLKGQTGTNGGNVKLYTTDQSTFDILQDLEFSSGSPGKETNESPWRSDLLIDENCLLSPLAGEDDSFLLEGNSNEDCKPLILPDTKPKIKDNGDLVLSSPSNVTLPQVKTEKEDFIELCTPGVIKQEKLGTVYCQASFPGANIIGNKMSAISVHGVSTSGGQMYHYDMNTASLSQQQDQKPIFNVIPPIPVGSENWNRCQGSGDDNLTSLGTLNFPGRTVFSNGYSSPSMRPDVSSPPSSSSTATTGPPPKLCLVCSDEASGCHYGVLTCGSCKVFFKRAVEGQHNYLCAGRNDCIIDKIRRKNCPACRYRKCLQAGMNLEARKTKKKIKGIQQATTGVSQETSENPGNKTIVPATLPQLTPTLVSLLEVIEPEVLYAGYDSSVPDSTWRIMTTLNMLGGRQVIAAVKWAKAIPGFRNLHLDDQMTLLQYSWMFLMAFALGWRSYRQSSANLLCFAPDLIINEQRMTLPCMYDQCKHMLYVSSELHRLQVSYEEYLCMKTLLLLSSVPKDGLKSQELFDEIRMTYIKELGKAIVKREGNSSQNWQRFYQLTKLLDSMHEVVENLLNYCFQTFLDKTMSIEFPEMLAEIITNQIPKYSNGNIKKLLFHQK
# Chain of 3',5'-cyclic-AMP phosphodiesterase 4B (Homo sapiens) (Q07343 whole entry, looked up): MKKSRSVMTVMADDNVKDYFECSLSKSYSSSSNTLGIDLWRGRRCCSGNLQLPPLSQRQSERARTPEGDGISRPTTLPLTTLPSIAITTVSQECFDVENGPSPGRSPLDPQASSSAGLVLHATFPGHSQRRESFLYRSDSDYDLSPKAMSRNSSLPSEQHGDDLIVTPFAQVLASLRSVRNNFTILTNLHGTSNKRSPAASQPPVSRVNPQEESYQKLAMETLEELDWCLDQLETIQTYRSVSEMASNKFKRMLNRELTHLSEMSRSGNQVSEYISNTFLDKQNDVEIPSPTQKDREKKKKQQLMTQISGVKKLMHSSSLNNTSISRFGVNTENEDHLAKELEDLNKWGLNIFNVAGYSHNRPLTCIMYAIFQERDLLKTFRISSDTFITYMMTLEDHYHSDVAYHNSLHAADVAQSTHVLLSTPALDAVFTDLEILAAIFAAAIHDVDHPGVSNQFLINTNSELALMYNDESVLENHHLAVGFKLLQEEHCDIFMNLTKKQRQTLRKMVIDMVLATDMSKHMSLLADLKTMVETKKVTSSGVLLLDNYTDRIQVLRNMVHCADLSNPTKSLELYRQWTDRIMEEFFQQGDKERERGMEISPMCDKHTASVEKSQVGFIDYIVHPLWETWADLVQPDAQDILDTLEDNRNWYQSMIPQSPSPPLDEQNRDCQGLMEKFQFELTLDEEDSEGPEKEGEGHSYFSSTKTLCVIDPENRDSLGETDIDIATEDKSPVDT
# Chain of Ubiquitin carboxyl-terminal hydrolase 1 (Homo sapiens) (O94782 whole entry, looked up): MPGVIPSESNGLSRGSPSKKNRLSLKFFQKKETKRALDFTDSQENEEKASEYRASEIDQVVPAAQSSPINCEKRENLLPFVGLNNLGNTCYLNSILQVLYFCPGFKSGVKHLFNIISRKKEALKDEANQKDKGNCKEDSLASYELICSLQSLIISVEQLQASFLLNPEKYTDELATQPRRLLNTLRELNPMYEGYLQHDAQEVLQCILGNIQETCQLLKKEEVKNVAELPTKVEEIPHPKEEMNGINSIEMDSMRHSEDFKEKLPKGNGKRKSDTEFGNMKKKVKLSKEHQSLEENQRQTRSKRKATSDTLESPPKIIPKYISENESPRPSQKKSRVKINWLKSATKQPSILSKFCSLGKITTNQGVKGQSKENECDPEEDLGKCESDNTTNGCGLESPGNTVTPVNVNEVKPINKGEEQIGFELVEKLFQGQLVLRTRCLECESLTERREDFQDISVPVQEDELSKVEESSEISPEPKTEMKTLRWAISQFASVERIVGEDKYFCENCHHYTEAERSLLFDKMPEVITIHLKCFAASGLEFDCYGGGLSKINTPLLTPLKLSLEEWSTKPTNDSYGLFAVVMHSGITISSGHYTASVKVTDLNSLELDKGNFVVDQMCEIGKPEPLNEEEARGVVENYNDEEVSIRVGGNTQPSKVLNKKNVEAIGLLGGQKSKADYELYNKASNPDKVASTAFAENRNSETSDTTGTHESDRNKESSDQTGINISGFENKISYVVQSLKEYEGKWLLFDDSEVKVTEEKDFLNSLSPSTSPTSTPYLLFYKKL
# Chain of Cytochrome P450 1A2 (Homo sapiens) (P05177 whole entry, looked up): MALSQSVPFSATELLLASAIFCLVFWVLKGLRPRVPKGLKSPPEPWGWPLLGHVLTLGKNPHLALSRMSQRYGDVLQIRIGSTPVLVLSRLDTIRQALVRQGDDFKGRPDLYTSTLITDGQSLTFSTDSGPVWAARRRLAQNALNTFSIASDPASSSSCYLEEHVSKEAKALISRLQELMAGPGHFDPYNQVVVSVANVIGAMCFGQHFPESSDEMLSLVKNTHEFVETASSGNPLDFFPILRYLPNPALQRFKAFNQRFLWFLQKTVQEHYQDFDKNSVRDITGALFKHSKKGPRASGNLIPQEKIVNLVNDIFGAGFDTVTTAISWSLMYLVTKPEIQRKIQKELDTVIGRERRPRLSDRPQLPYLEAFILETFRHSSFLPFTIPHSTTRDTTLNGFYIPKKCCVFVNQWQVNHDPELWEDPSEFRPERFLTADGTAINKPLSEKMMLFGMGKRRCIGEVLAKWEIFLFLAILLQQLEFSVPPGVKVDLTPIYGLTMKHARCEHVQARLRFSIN
# Chain of Cytochrome P450 3A4 (Homo sapiens) (P08684 whole entry, looked up): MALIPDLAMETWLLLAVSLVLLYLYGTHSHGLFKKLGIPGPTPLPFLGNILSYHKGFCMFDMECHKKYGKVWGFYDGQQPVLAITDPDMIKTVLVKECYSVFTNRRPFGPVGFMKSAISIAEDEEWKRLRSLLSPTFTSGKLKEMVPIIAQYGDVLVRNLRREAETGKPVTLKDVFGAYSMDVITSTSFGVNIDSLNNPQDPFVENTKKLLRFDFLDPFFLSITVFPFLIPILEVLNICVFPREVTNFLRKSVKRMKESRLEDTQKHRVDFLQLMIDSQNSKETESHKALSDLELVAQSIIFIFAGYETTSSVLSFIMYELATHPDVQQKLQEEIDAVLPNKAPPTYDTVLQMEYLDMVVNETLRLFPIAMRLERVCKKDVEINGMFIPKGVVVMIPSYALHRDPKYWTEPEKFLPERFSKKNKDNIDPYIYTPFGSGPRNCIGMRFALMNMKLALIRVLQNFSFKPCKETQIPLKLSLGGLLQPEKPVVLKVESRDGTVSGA
# Chain of Dual specificity protein kinase CLK4 (Homo sapiens) (Q9HAZ1 whole entry, looked up): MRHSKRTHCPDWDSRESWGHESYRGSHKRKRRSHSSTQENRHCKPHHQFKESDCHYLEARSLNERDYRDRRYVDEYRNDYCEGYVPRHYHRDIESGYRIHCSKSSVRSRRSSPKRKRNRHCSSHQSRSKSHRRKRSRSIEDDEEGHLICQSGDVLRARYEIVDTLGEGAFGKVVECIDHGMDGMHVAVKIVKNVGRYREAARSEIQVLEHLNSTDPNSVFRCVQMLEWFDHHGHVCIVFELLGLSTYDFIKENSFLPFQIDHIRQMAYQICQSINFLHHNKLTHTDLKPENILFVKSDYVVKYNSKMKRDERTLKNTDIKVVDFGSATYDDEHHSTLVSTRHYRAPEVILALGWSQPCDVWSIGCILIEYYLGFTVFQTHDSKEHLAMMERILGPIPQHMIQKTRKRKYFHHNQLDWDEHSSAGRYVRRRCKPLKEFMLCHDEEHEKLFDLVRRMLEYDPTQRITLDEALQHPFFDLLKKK
SMILES,Potency [1] [µM],"activity change, negative = inhibition [2] [%]",Potency [3],"activity change, negative = inhibition [4] [%]","activity, negative = inhibition [5] [%]",Potency [6] [µM],Potency [7] [µM],Potency [8],Potency [9],Potency [10],Potency [11],activation [12] [%],Potency [13],Potency [14],outcome [15],Potency [16]
COc1ccccc1-c1nccc(NCc2cccnc2)n1,> 11.4,5.53,0.2 µM (active),1.48,0.0574,> 46,> 46,inactive,2.51 µM (active),inactive,3.98 µM (active),4.59,inactive,inactive,inactive,–
Cc1noc(C)c1-c1nccc(NCCN2CCOCC2)n1,> 11.4,-1.23,7.94 µM (active),-8.35,–,> 46,> 46,inactive,–,–,–,–,inactive,inactive,inactive,inactive
COc1ccc(CNc2ccnc(-c3cccnc3)n2)c(OC)c1,> 11.4,-5.2,0.316 µM (active),-0.132,–,> 46,> 46,inactive,–,inactive,2 µM (active),–,inactive,inactive,inactive,–
CN(Cc1ccco1)c1nc(-c2ccc3c(c2)OCO3)nc2ccccc12,> 11.4,17,0.501 µM (active),–,1.32,> 46,> 46,–,–,inactive,7.94 µM (active),–,inactive,inactive,inactive,inactive
CN(Cc1ccco1)c1cc(-c2cccnc2)ncn1,> 11.4,11.4,0.316 µM (active),-0.973,–,> 46,–,inactive,3.16 µM (active),inactive,–,–,inactive,inactive,inactive,inactive
CN(C)C(=O)c1ccc(-c2ccc3ncnc(NCCN4CCOCC4)c3c2)cc1,> 11.4,-5.51,–,6.26,-17.4,–,> 46,inactive,–,inactive,–,–,inactive,inactive,inactive,inactive
c1ccc(CNc2nc(-c3ccoc3)nc3ccccc23)cc1,> 2.29,-9.34,0.631 µM (active),-7.24,12.7,> 46,> 46,–,–,inactive,–,–,inactive,inactive,inactive,inactive
COc1ccccc1-c1cc(Nc2ccn[nH]2)ncn1,> 11.4,-9.99,0.631 µM (active),2.51,6.94,> 46,> 46,–,3.98 µM (active),inactive,6.31 µM (active),–,inactive,inactive,inactive,inactive
CCNc1ncc2nc(C)c(=O)n(CCOC)c2n1,> 11.4,-1.39,–,13.7,-7.84,> 9.22,> 46,inactive,–,–,–,–,inactive,inactive,inactive,inactive
COc1ccc2[nH]cc(CCNc3ccnc(-c4ccccc4C(F)(F)F)n3)c2c1,> 11.4,-10.2,3.98 µM (active),-1.93,-14.8,> 46,> 46,inactive,2 µM (active),inactive,–,–,inactive,–,inactive,inactive
c1ccc(CNc2cc(-c3ccoc3)ncn2)cc1,> 11.4,-7.43,25.1 µM (active),-2.19,-2.59,> 46,–,inactive,–,inactive,–,–,inactive,inactive,inactive,inactive
CCNc1ncc2nc(-c3cccs3)c(=O)n(C[C@H]3CCCO3)c2n1,> 11.4,9.48,2.51 µM (active),18.7,–,> 9.22,> 46,–,–,inactive,–,–,inactive,inactive,inactive,inactive
CS(=O)(=O)Nc1cccc(-c2cc(NCc3ccccc3)ncn2)c1,> 11.4,-7.54,12.6 µM (active),8.48,-7.25,–,> 46,inactive,–,inactive,–,–,inactive,inactive,inactive,inactive
COc1ccc(CNc2ncncc2-c2ccc(N(C)C)cc2)c(OC)c1,> 11.4,-8.89,0.631 µM (active),1.33,0.205,> 46,> 46,–,0.199 µM (active),inactive,1.58 µM (active),–,inactive,–,inactive,inactive
